This note sets out measurements from PubChem BioAssay AID652023 (National Center for Advancing Translational Sciences (NCATS), 2013).

For the assay, the target named is Thioredoxin reductase 1, cytoplasmic (Rattus norvegicus) (UniProt O89049). Put plainly: qHTS Assay for Inhibitors of Mammalian Selenoprotein Thioredoxin Reductase 1 (TrxR1): Hit Validation in Primary Screen. To be noted: recombinant TrxR1, NADPH fluorescence consumption, selenite substrate. From the text: The selenoprotein thioredoxin reductase (TrxR; EC 1.8.1.9) is a FAD containing homodimeric pyridine nucleotide-disulfide oxidoreductase with many cellular roles. Together with NADPH and its prime substrate thioredoxin (Trx), the enzyme forms the core of the Trx system. The mammalian Trx system exerts a wide spectrum of functions including redox regulation, antioxidant defense, regulation of transcription factors as well as support of cell growth and replication. Many of these functions involve the reduction of Trx, which may subsequently reduce a number of different substrates including ribonucleotide reductase, peroxiredoxins or NFkB. […]
Thioredoxin reductase 1, cytoplasmic (Rattus norvegicus), sequence (O89049 whole entry, looked up): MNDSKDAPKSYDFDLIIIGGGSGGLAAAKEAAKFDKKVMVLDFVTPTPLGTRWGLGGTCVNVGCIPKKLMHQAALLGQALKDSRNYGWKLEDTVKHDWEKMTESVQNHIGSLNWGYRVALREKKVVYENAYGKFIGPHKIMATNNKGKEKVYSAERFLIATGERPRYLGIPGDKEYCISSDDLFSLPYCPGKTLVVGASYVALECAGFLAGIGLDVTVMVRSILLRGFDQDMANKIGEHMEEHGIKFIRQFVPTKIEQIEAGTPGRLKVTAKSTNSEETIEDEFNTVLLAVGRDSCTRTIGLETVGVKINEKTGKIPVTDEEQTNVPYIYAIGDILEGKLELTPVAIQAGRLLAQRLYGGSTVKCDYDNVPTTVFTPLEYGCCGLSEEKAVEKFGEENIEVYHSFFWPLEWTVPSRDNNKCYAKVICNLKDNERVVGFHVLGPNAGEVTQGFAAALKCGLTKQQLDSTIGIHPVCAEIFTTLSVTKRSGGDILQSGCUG
Assay protocol: 2 uL of reagents (buffer in column 4 as negative control and 90 nM rTrxR1 in columns 1-3 and 5-48) were dispensed into Greiner black solid-bottom 1,536-well assay plates, followed by 1 uL of NADPH (400 uM final concentration) to each well. […] The plate was immediately transferred to a ViewLux high-throughput CCD imager (PerkinElmer), wherein kinetic measurements of NADPH fluorescence (Ex 340 nm, Em 450 nm) were acquired (8 minute kinetic read). Read 1 was utilized to assess the capacity of a compound to serve as an rTrxR1 substrate, i.e. a decrease in NADPH fluorescence compared to the no-compound background is an indication of a substrate behavior for that particular compound. […]
(In general: In qHTS, concentration-response curves come from the screen itself.)

This is one part of the list. Records with an inconclusive call do not appear. The source made the active and inactive calls. Calls come from the whole dose curve; as a rule, active = well fitted inhibition curve with a large enough effect; inconclusive = small, poorly fitted or top-dose-only effect; inactive = flat fitted curve, though single readings scatter.

`CC1CCN(C(=O)c2ccc(S(=O)(=O)Cc3cc(F)ccc3F)c([N+](=O)[O-])c2)CC1`: the Potency is 2.38 µM (active).
